Reference: PubChem BioAssay (NCATS)
Values without a mark were called inactive. Records with an inconclusive call do not appear. The source made the active and inactive calls. Unless noted, the call rests on the fitted dose curve; in most records, active means well fitted curve in either direction with a large enough effect (not every such curve was filed as active); inconclusive means small, poorly fitted or top-dose-only effect, or another doubt; inactive means flat fitted curve, though single readings scatter.

Assays:
[1] = NFAT Signaling Pathway (AID 444); conditions: Jurkat NFAT-bla M1, carbachol, beta-lactamase ratio, 5 h; at 17.2 µM (top of the series) unless noted;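 further: carbachol stimulus at about its EC50 of 1 µM final; on the % scale 0 is the no-effect control and ±100 the full control effect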
In short: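 Read-out: CCF4 FRET ratio (460 nm/530 nm) after 1 h RT dye loading, used for %activity and AC50 from titration series. Cells: Jurkat NFAT-β-lactamase/M1 line, treated with compound plus 1 uM carbachol for 5 h, 37 °C.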

[2] = Stat Signaling Pathway (AID 446); conditions: ME-180 SIE beta-lactamase reporter, IL-6 stimulated, 5 h; at 17.2 µM (top of the series) unless noted;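 further: ME-180 cervical cancer cells given 40 pM IL-6 alongside compound; SIE-controlled beta-lactamase reporter measured as 460/530 nm FRET emission ratio; on the % scale 0 is the no-effect control and ±100 the full control effect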
In short: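 ME-180 cells carrying a SIE-driven beta-lactamase reporter are stimulated with 40 pM IL-6 for 5 h at 37C in the presence of compound. The 460/530 nm FRET substrate ratio is read after 2.5 h at RT. Data are normalised to 300 pM IL-6 and to 125 nM JAK inhibitor controls.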

[3] = molecular target: Glucocorticoid receptor (Homo sapiens) (UniProt P04150); assay: GR-GFP Redistribution (AID 450;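 active means compounds whose dose series gives a full or clear partial fitted curve of increased nuclear translocation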; further: potency means the concentration at half of the fitted maximal effect)
Chain of Glucocorticoid receptor (Homo sapiens) (P04150 whole entry, looked up): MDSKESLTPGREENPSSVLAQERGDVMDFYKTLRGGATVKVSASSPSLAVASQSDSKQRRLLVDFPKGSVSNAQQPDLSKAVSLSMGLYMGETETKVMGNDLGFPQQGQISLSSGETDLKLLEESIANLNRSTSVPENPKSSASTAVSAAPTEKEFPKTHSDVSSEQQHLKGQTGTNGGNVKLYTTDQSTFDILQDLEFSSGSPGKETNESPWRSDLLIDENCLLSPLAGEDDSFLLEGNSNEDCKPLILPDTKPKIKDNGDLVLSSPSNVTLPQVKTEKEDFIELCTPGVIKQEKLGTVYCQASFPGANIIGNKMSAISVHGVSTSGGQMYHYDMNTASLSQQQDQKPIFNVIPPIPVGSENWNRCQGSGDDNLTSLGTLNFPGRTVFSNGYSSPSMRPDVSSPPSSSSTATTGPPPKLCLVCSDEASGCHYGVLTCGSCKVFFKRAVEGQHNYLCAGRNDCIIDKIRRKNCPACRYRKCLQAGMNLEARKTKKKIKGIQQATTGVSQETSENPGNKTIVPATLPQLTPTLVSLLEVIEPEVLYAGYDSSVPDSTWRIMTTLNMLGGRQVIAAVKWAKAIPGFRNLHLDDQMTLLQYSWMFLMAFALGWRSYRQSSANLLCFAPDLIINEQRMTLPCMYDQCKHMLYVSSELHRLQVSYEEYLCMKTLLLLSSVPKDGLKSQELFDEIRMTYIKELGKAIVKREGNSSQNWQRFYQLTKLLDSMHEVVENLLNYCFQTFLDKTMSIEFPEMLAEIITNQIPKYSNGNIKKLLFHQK

| Compound | activity change, negative = inhibition [1] | activity, negative = inhibition [2] | Potency [3] |
| --- | --- | --- | --- |
| CCN1CCc2c(C#N)c(N3CCCCC3)nc(N3CCOCC3)c2C1 | -1.02% | 18.4% | > 20.6 µM |
| CC(=NC1CCCC1)c1c(C)[nH]n(-c2nc3ccccc3s2)c1=O | -20.1% | -8.78% | > 20.6 µM |
| COc1ccc(C2/C(=C(/O)c3ccc(OC(C)C)cc3)C(=O)C(=O)N2CCCN2CCOCC2)cc1 (stereo not given) | -1.06% | -10.9% | > 20.6 µM |
| Clc1ccc(-n2ncc3c(NCc4ccccn4)ncnc32)cc1 | -18.5% | -20.2% | > 20.6 µM |
| COc1ccc(OCC(O)Cn2c(Nc3cccc(C)c3)nc3c2c(=O)n(C)c(=O)n3C)cc1 (stereo not given) | 8.48% | -15.9% | > 20.6 µM |
| CCSC1=C(C#N)C(c2cccs2)C(C(=O)OC)=C(C)N1 (stereo not given) | 2.23% | -15.6% | > 20.6 µM |
| Cc1nc2sc3c(c2c(=O)o1)CC(C)(C)OC3 | -10.1% | -8.31% | > 20.6 µM |
| Cc1nc2oc(C(=O)c3ccc(Br)cc3)c(N)c2c2c1COC(C)(C)C2 | 27.3% | 0.926% | > 20.6 µM |
| CCC1(C)Cc2c(C#N)c(N)sc(=S)c2CO1 (stereo not given) | -12.1% | -10.3% | > 20.6 µM |
| COc1cccc(OC)c1OCC(C)CNCC1CCCO1 (stereo not given) | -18.8% | 10.2% | > 20.6 µM |
| Cc1ccc(C(=O)CSC2=C(C#N)C(c3ccco3)C3=C(CCCC3=O)N2)cc1 (stereo not given) | -8.28% | -22.5% | > 20.6 µM |
| CCOc1ccc(CC2CC(=O)NC2=O)cc1 (stereo not given) | -5.51% | -1.04% | > 20.6 µM |
| CNC(=O)c1cc2c(ccc3ccccc32)oc1=N | -5.77% | 13.1% | > 20.6 µM |
| Cc1sc(-n2c(C)cc(/C=N/n3cnnc3)c2C)c(C#N)c1C | -9.91% | -17% | > 20.6 µM |
| Nc1c(Br)cc2oc(-c3ccccc3)nc2c1Br | 4.7% | 14.6% | > 20.6 µM |
| CCOc1ccc(C2C(C#N)=C(N)Oc3cc(C)n(CCN4CCOCC4)c(=O)c32)cc1OCC (stereo not given) | 7.01% | 0.201% | > 20.6 µM |
| COCCOC(=O)c1c(C)oc2ccc(OC(=O)COc3c(F)c(F)c(F)c(F)c3F)cc12 | -2.9% | 1.17% | > 20.6 µM |
| CCCc1cc(-n2ccnc2C)n2c(nc3ccccc32)c1C#N | 6.63% | -3.66% | > 20.6 µM |

| Compound | activity change, negative = inhibition [1] | activity, negative = inhibition [2] | Potency [3] |
| --- | --- | --- | --- |
| Cc1cc(=O)[nH]c(SCC(=O)c2ccccc2)c1C#N | 14.5% | -5.21% | > 20.6 µM |
| CCCSc1nnc(NC(=O)Nc2ccccc2)s1 | -25.9% | -19.6% | > 20.6 µM |
| CC1(C(=O)O)CCC(C(=O)NC2CCCCCC2)C1(C)C (stereo not given) | -7.92% | 10.5% | > 20.6 µM |
| CN1CCc2c(C#N)c(N3CCCCC3)nc(NCc3ccccc3)c2C1 | -7.69% | -16.2% | > 20.6 µM |
| CCCn1c(SCC(N)=O)nc2c(c1=O)C1(CCCC1)Cc1ccccc1-2 | -22.4% | -8.32% | > 20.6 µM |
| CC(C)Cc1nc(N2CCN(C(=O)C(C)C)CC2)c(C#N)c2c1CCC2 | -19.4% | 7.39% | > 20.6 µM |
| COc1cccc(N2CCN(c3ncnc4c3[nH]c3ccccc34)CC2C)c1 (stereo not given) | -139% (active) | -104% (active) | > 20.6 µM |
| C=CCOC(=O)C1=C(C)NC(SCC(=O)N(CC)CC)=C(C#N)C1c1ccccc1 (stereo not given) | 2.35% | -2.74% | > 20.6 µM |
| COc1ccc(C(=O)N/C(N)=N/c2nc3ccccc3o2)cc1 | -19% | -5.99% | > 20.6 µM |
| COC(=O)c1ccn(C(=O)c2ccc(Cl)cc2)n1 | -8.81% | -10.2% | > 20.6 µM |
| CCn1cc(C(=O)NCc2ccco2)c(=O)c2cc(F)c(N3CCN(C(=O)c4ccco4)CC3)cc21 | -28.1% | -28.5% | > 20.6 µM |
| CCNCc1cc2cc(C)ccc2[nH]c1=O | -15.2% | 2.05% | > 20.6 µM |
| CCOc1ccc(S(=O)(=O)N(C)CCO)cc1-c1nc2c(C(C)(C)C)nn(C)c2c(=O)[nH]1 | 6.99% | -3.41% | > 20.6 µM |
| CC[C@]1(O)C[C@H]2CN(CCc3c([nH]c4ccccc34)[C@](C(=O)OC)(c3cc4c(cc3OC)N(C)[C@@H]3[C@](O)(C(=O)OC)[C@H](OC(C)=O)[C@]5(CC)C=CCN6CC[C@]43[C@@H]65)C2)C1 | 0.463% [at 38 µM] | -18.9% [at 38 µM] | > 46 µM |
| c1ccc(N2CCN(c3nc(-c4ccccn4)nc4ccccc34)CC2)cc1 | 0.815% | -14.9% | > 20.6 µM |
| CCOC(=O)C1=C(C)N=C2SC(C)C(=O)N2C1c1ccc(C(=O)OC)cc1 (stereo not given) | -15.8% | -8.28% | > 20.6 µM |
| COc1cccc(-c2nnc3sc(-c4ccccc4)nn23)c1 | -8.12% | -8.55% | > 20.6 µM |
